In PubChem BioAssay AID1775 (NMMLSC, 2009):
Among all 220,000 compounds or so, about 820 (0.37%) were called active. This excerpt belongs to a sample that is enriched for actives. A number with no mark means an inactive call. Rule as the data show it: active = fluorescence above about 47; inactive = the rest.

Assay: green autofluorescence of compounds with avidin beads – biophysical, 488/530 nm, flow cytometry, artefact control, profiling panel (AID 1775)
Settings: compound fluorescence 488/530 nm, at 10 µM, stronger effect = higher value

Row | SMILES | fluorescence (KMESF)
1 | CCOCN(C(=O)Cn1c(C(C)O)nc2ccccc21)c1c(C)cccc1CC (stereo not given) | 57 (active)
2 | COc1ccc2c(c1)cc1n2CCN=C1NN | 7
3 | O=C(COC(=O)Cn1cnc2ccccc2c1=O)NCc1ccccc1Cl | 58 (active)
4 | Fc1cccc(Cl)c1CSc1ccc(-c2ccco2)nn1 | 49 (active)
5 | Cc1cccc(N2CC(C)Cn3c2nc2c3c(=O)n(CC(=O)OCc3ccccc3)c(=O)n2C)c1 (stereo not given) | 5
6 | O=C(CCc1ccccc1)NCCc1cccs1 | 6
7 | O=C(N/N=C/c1cccc2cccnc12)[C@H]1C[C@@H]1c1ccccc1 | 4
8 | CC(=O)c1cnc(-c2ccccc2)s1 | 9
9 | Cc1ccc(CN2C(=O)N/C(=C/c3cc(C)n(-c4ccccn4)c3C)C2=O)cc1 | 16
10 | O=C(NCc1csc(-c2cccs2)n1)C1CC1 | 2
11 | Cc1cc(N2CCN(c3ccc(F)cc3)CC2)n2ncnc2n1 | 9
12 | O=C(CC12CC3CC(CC(C3)C1)C2)NCc1ccco1 | 11
13 | O=C(c1ccco1)N1CCN(c2cccc(Cl)c2)CC1 | 13
14 | CCc1ccccc1NC(=O)Cc1cn(C)c2ccccc12 | 10
15 | FC(F)Oc1ccccc1C1CC(c2ccc(Br)s2)Nc2ncnn21 (stereo not given) | 72 (active)
16 | Cc1ncoc1C(=O)N1CCCC(C(=O)c2ccc3c4c(cccc24)CC3)C1 (stereo not given) | 10
17 | Cc1ccc(CCCOC(=O)C[N+]2(C)CCCC2)cc1 | 6
18 | O=C(COc1ccc(Cl)cc1)N1CCN(c2cccc(C(F)(F)F)c2)CC1 | 20
19 | O=C(COC(=O)C12CC3CC(CC(C3)C1)C2)NCc1ccco1 | 56 (active)
20 | COc1cc(NC(=S)NNC(=O)CC(C)C)c(OC)cc1Cl | 13
21 | CC(C)/C=N/NC(=O)c1cc(Br)ccc1O | 2
22 | COC(=O)CSc1ccc2nnc(CCNS(=O)(=O)c3ccc(C)cc3)n2n1 | 4
23 | CN(CC(=O)NC1CCCCC1)S(=O)(=O)c1ccc(Br)s1 | 32
24 | Cc1cc(Cl)ccc1NC(=S)N1CCC(C(N)=O)(N2CCCCC2)CC1 | 10
25 | COc1ccc(N2CC(C)Cn3c2nc2c3c(=O)n(Cc3ccccc3F)c(=O)n2C)c(OC)c1 (stereo not given) | 54 (active)

Row | SMILES | fluorescence (KMESF)
26 | O=C(Nc1ccc(-n2ccnc2P(=O)(O)c2ccccc2)cc1)c1ccccc1Br | 81 (active)
27 | O=C(CSc1ccccc1)Nc1ccc(C(=O)Nc2cccc(O)c2)cc1 | 15
28 | COC(=O)c1ccc(C2CC(=O)Nc3cc(OC)c(OC)cc32)cc1 (stereo not given) | 19
29 | COC(=O)CNC(=O)c1ccc(OC2CCN(C(=O)C3CC3)CC2)cc1 | 7
30 | COc1ccc(/C(=N\O)c2nccc3cc(OC)c(OC)cc23)cc1OC | 7
31 | O=C(CCC(=O)N1CCCC1)Nc1ccc([N+](=O)[O-])cc1 | 9
32 | COC/C=C/C1=CC2=CC(=O)C(C)(OC(=O)CCC(=O)OC)C(=O)C2=CO1 (stereo not given) | 10
33 | CC1CCc2c(c3ccccc3[nH]c2=O)O1 (stereo not given) | 57 (active)
34 | COc1cc(N2CCCC2)c(OC)cc1/C=C(/C#N)c1cccc(Br)c1 | 47 (active)
35 | CCOC(=O)C(C)Sc1nnc(CSc2nc3nc(C)cc(C)n3n2)o1 (stereo not given) | 15
36 | O=C(CSc1ccc2nnc(-c3ccccc3)n2n1)N1CCCc2ccccc21 | 76 (active)
37 | O=C(c1ccc(F)cc1)N1CCC(n2nnc3ccccc32)CC1 | 34
38 | COC(=O)c1c(C)oc(C)c1S(=O)(=O)NCc1ccc(Cl)cc1 | 6
39 | Cc1c(CN2CCC(C)CC2)c(=O)n(-c2ccccc2)n1C | 9
40 | Fc1ccc(Cn2nnnc2C(c2cccs2)N2CCCCCC2)cc1 (stereo not given) | 62 (active)
41 | O=C1CC(Cc2ccc(Cl)cc2)C(=O)N1c1cc(Cl)ccn1 (stereo not given) | 3
42 | CCCc1nc(SCC(=O)Nc2ccc(S(=O)(=O)N(C)C)cc2)c2ccccc2n1 | 1
43 | Cc1ccc(C(=O)COC(=O)CCN2C(=O)C3C4CC(C(Br)C4Br)C3C2=O)cc1 (stereo not given) | 14
44 | N/C(=N\OC(=O)CCn1cccc(C(F)(F)F)c1=O)c1ccc(OC(F)(F)F)cc1 | 8
45 | Brc1ccc(CSc2ccc(-c3ccco3)nn2)cc1 | 13
46 | Nc1c(-c2ccc(F)cc2)cnc2ncnn12 | 76 (active)
47 | O=C(NCCOc1ccccc1Cl)C(=O)Nc1ccccc1 | 2
48 | Cc1ccc(-n2c(C)cc(C(=O)CSc3nnc4ccccn34)c2C)cc1 | 11
49 | Cc1nnc(Nc2ccccc2F)s1 | 5
50 | CC(C)COC(=O)n1c(=O)oc2ccc(S(=O)(=O)N3CCCCC3)cc21 | 7

Row | SMILES | fluorescence (KMESF)
51 | NC(=O)N/N=C\c1cccs1 | 12
52 | CCOc1cnc(C(=O)NNC(=O)c2ccccc2Br)o1 | 15
53 | CC(NC(=O)c1ccc(N2CCNCC2)c([N+](=O)[O-])c1)C12CC3CC(CC(C3)C1)C2 (stereo not given) | 9
54 | O=C(Nc1ccccc1)c1cccnc1Nc1ccccc1 | 8
55 | O=C(Nc1ccccc1Cl)c1ccccc1S(=O)(=O)c1ccccc1[N+](=O)[O-] | 11
56 | COc1cc(CO)c(C2(CO)CCCC2)cc1OC | 36
57 | Cc1ccc(-c2cn(S(=O)(=O)c3cccc([N+](=O)[O-])c3)nc2N)cc1 | 2
58 | N=C(N)SCc1cccc2ccccc12 | 68 (active)
59 | CC(NC(=O)COC(=O)c1cc(=O)[nH]c2ccccc12)c1ccccc1 (stereo not given) | 7
60 | CC(=O)Nc1cccc(Oc2cc(C#N)c(C#N)cc2N2CCOCC2)c1 | 7
61 | CN1CCN(Cc2c(O)ccc3c2oc(=O)c2ccccc23)CC1 | 22
62 | CC(C)=CC(=O)Nc1nnc(-c2ccc(F)cc2)s1 | 71 (active)
63 | Cc1cs/c(=N\N=C\c2ccc(O)cc2)n1Cc1ccco1 | 7
64 | Cc1nc2c(-c3ccc(F)cc3)c(C)nn2c(C)c1CCC(=O)NCc1ccco1 | 6
65 | Oc1[nH]c2ccc(Br)cc2c1N=Nc1nn[nH]n1 | 4
66 | CC(C)Cn1c(CN(Cc2ccccc2)Cc2ccccc2)nc2c1c(=O)n(C)c(=O)n2C | 8
67 | CN(CCOc1ccccc1)Cc1nc2cc(Cl)ccc2c(=O)[nH]1 | 19
68 | CCCCCCCCCCCCC(NC(C)=O)(C(=O)OCC)C(=O)OCC | 6
69 | CC(C)CCNC(=O)C(C)N(C(=O)Cn1nnc(-c2ccc(F)cc2)n1)C1CCCC1 (stereo not given) | 51 (active)
70 | S=C(NCCc1ccccc1)NCc1ccccc1Cl | 13
71 | N#CCSc1nn(-c2ccc(F)cc2)c(=S)s1 | 24
72 | Clc1ccc(C2CC(c3cccs3)n3ncnc3N2)cc1Cl (stereo not given) | 7
73 | Fc1cccc(CSc2nnc3ccc(-c4ccncc4)nn23)c1 | 6
74 | Cn1c(CCC(=O)OCC(=O)NCc2ccccc2Cl)nc(=O)c2ccccc21 | 21
75 | CC(C)Cn1cnc2c1c(=O)n(CC(O)c1ccccc1)c(=O)n2CC(C)C (stereo not given) | 67 (active)

Row | SMILES | fluorescence (KMESF)
76 | Cc1c(NC(=S)Nc2ccccc2)c(=O)n(-c2ccccc2)n1C | 4
77 | O=C(NNS(=O)(=O)c1ccc(F)cc1)c1cnccn1 | 10
78 | CCOC(=O)CC(NC(=O)C1c2ccccc2Oc2ccccc21)c1ccc(C)cc1 (stereo not given) | 11
79 | O=C(CCCCn1c(=O)[nH]c2ccccc2c1=O)NCc1ccc2c(c1)OCO2 | 81 (active)
80 | O=C(COc1cccc(-n2cnnn2)c1)NCCC1=CCCCC1 | 5
81 | Cc1ccc(S(=O)(=O)N2CCOCC2)cc1C(=O)NC(=S)N(Cc1ccccc1)C(C)C | 4
82 | CCCN(CCC)C(=S)Nc1cc(C(=O)OC)ccc1C(=O)OC | 3
83 | Cc1ccccc1CN1CCN(C(=O)c2cccc(F)c2)CC1 | 4
84 | Cc1ccccc1C(OCCN(C)C)C1CCCCC1 (stereo not given) | 13
85 | O=C(NCCCc1ccccc1)C1CCC(CNc2c(N3CCCCC3)c(=O)c2=O)CC1 (stereo not given) | 7
86 | O=C(Cc1cccs1)Nc1cccc(-c2nc3ccccc3[nH]2)c1 | 14
87 | Cc1cc(=O)n2[nH]c(-c3sccc3-n3c(C)ccc3C)cc2n1 | 5
88 | O=C(/C=C/c1ccco1)Nc1cccc(-c2nc3ccccc3[nH]2)c1 | 9
89 | COc1ccc(CCN2C(=O)CC(N3CCC(C(N)=O)CC3)C2=O)cc1OC (stereo not given) | 5
90 | COc1ccc(C2CC(c3ccccc3)Nc3ncnn32)cc1 (stereo not given) | 9
91 | CCOc1ccc2sc(NS(=O)(=O)c3ccc(N)cc3)nc2c1 | 4
92 | O=C(NC1CC1)c1cccc(Br)c1 | 4
93 | CN(C)c1ccc(/C=C/C(=O)c2ccc(O)cc2)cc1[N+](=O)[O-] | 6
94 | CCNC(=O)COc1cc(C)c(Br)c(C)c1 | 9
95 | CCc1cccc(C)c1N(C(=O)Cn1c(CO)nc2ccccc21)C(C)COC (stereo not given) | 5
96 | CC1Cc2ccccc2N1S(=O)(=O)c1ccc(Cl)nc1 (stereo not given) | 4
97 | O=C1CS(=O)CN1c1ccc(Oc2ccccc2)cc1 (stereo not given) | 9
98 | CCOc1ccc(Br)cc1CSC(=N)N | 8
99 | CN(C)S(=O)(=O)Oc1ccccc1C(=O)Nc1ccccc1Cl | 81 (active)
100 | CCCn1c(SCC(=O)N2CCc3ccccc32)nnc1-c1ccncc1 | 7
